Assay results from PubChem BioAssay (NCI).
About 79,000 compounds went through this panel and 15% of them were active in at least one assay; those are over-represented in the sample as a whole. The source made the active and inactive calls. No stated cut-off is given here; in the data, active means growth inhibition above about 70%; inactive means the rest.

Assays:
[1] = NCI Yeast Anticancer Drug Screen. Data for the rad52 strain (AID 147);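 further: 0% = growth of vehicle-treated control cultures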; conditions: S. cerevisiae rad52 mutant growth inhibition, stronger effect = higher value
Outline: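 Vehicle-treated cultures served as the reference for growth inhibition of compound-exposed yeast bearing a DNA repair mutation.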

[2] = NCI Yeast Anticancer Drug Screen. Data for the wt1 strain (AID 149);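 further: 0% = growth of vehicle-treated wt1 cultures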; conditions: S. cerevisiae wt1 strain (SPY 50644) growth inhibition, stronger effect = higher value
Outline: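 The wt1 strain was treated with compounds, and growth was compared with vehicle-treated cultures to give inhibition.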

[3] = NCI Yeast Anticancer Drug Screen. Data for the rad50EPP+ strain (AID 151);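 further: 0% = growth of vehicle-treated control cultures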; conditions: S. cerevisiae rad50 mutant strain, stronger effect = higher value
Outline: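 In this screen, rad50EPP+ yeast were exposed to compounds. Growth inhibition was scored against vehicle-treated controls.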

[4] = NCI Yeast Anticancer Drug Screen. Data for the mgt1 strain (AID 153); conditions: S. cerevisiae mgt1 mutant growth inhibition, stronger effect = higher value
Outline: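 mgt1 strain exposed; growth vs vehicle control recorded as inhibition.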

[5] = NCI Yeast Anticancer Drug Screen. Data for the rad50 strain (AID 155);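 further: 0% = growth of vehicle-only cultures of the same strain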; conditions: S. cerevisiae rad50 strain growth inhibition, stronger effect = higher value
Outline: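 Cells are treated with compound, grown, and their growth is then scored against vehicle-only cultures of the same repair-deficient yeast strain.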

[6] = NCI Yeast Anticancer Drug Screen. Data for the mec2-1 strain (AID 157); conditions: S. cerevisiae mec2-1 strain, stronger effect = higher value
Outline: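 Vehicle-treated cultures served as reference for growth inhibition of compound-exposed mec2-1 yeast.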

[7] = NCI Yeast Anticancer Drug Screen. Data for the rad14 strain (AID 159);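 further: 0% = growth of vehicle-treated control cultures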; conditions: S. cerevisiae rad14 strain growth inhibition, stronger effect = higher value
Outline: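 Readout: yeast growth inhibition, referenced to vehicle-only cultures. Strain bears a defined alteration in DNA damage repair.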

[8] = NCI Yeast Anticancer Drug Screen. Data for the sgs1 mgt1 strain (AID 161);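 further: 0% = growth of cultures given vehicle only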; conditions: S. cerevisiae sgs1 mgt1 strain, stronger effect = higher value
Outline: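 Read-out: growth inhibition vs vehicle controls. Cells: mutant yeast strain deficient in DNA damage repair.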

[9] = NCI Yeast Anticancer Drug Screen. Data for the CLN2oe strain (AID 163);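 further: 0% = growth of vehicle-only control cultures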; conditions: S. cerevisiae CLN2oe strain, stronger effect = higher value
Outline: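 Inhibition relative to vehicle-treated yeast is reported. Cells: strain with genetic alteration in cell-cycle control, grown with compound.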

[10] = NCI Yeast Anticancer Drug Screen. Data for the cln2 rad14 strain (AID 165);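 further: 0% = growth equal to vehicle treated cultures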; conditions: S. cerevisiae cln2 rad14 strain, stronger effect = higher value
Outline: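 Each compound was tested on cln2 rad14 yeast. Inhibition of growth was calculated against vehicle-exposed controls.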

[11] = NCI Yeast Anticancer Drug Screen. Data for the bub3 strain (AID 167); conditions: S. cerevisiae bub3 mutant strain, stronger effect = higher value
Outline: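 Part of a panel of yeast mutants defective in DNA damage repair or cell cycle regulation. Each strain is grown with compound, and inhibition is calculated relative to solvent-treated cultures.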

[12] = NCI Yeast Anticancer Drug Screen. Data for the wt2 strain (AID 169);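 further: 0% = growth of vehicle-treated yeast cultures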; conditions: S. cerevisiae wt2 strain growth inhibition, stronger effect = higher value
Outline: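 Inhibition of yeast growth was determined after compound treatment, normalised to controls receiving only vehicle.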

[13] = NCI Yeast Anticancer Drug Screen. Data for the mlh1 strain (AID 171);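 further: 0% = growth of vehicle-treated control cultures of the same strain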; conditions: S. cerevisiae mlh1 strain growth inhibition, stronger effect = higher value
Outline: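 Vehicle-normalised growth inhibition of a repair- or checkpoint-altered yeast strain following compound treatment.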

[14] = NCI Yeast Anticancer Drug Screen. Data for the sgs1 strain (AID 173);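 further: 0% = growth of vehicle-only control cultures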; conditions: S. cerevisiae sgs1 mutant, stronger effect = higher value
Outline: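 Screen format: yeast with repair or checkpoint alterations, compound exposure, growth read relative to vehicle.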

[15] = NCI Yeast Anticancer Drug Screen. Data for the mlh1 rad18 strain (AID 175); conditions: S. cerevisiae mlh1 rad18 strain growth inhibition, stronger effect = higher value
Outline: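 Vehicle-treated cultures served as the reference for growth inhibition in a yeast strain carrying DNA damage repair alterations exposed to each compound.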

[16] = NCI Yeast Anticancer Drug Screen. Data for the rad18 strain (AID 177); conditions: S. cerevisiae rad18 mutant growth inhibition, stronger effect = higher value
Outline: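 Test articles were incubated with altered yeast defective in DNA damage repair. Results are given as inhibition of growth versus vehicle.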

[17] = at 5.0 µM (retest, dose inferred, filed as 0.5)
[18] = at 50.0 µM (retest, dose inferred, filed as 5.0)

Measured: growth inhibition

O=C(/C=C/c1ccsc1)c1cccs1
active: [1]; at 100.0 µM 82% | [3]; at 100.0 µM 95% | [4]; at 100.0 µM 92% | [5]; at 100.0 µM 92% | [6]; at 100.0 µM 98% | [7]; at 100.0 µM 87% | [9]; at 100.0 µM 84% | [11]; at 100.0 µM 97% | [12]; at 100.0 µM 85% | [13]; at 100.0 µM 96% | [14]; at 100.0 µM 83% | [16]; at 100.0 µM 84%
inactive: [1]; at 1.2 µM -16% | [1]; at 3.7 µM -18% | [1]; at 11.0 µM -9% | [1]; at 33.0 µM -12% | [2]; at 1.2 µM -33% | [2]; at 3.7 µM -41% | [2]; at 11.0 µM -35% | [2]; at 33.0 µM -35% | [2]; at 100.0 µM 17% | [3]; at 1.2 µM 5% | [3]; at 3.7 µM 11% | [3]; at 11.0 µM 21% | [3]; at 33.0 µM 54% | [4]; at 1.2 µM 3% | [4]; at 3.7 µM -2% | [4]; at 11.0 µM -4% | [4]; at 33.0 µM 10% | [5]; at 1.2 µM 21% | [5]; at 3.7 µM 19% | [5]; [17] -15% | [5]; at 11.0 µM 22% | [5]; at 33.0 µM 27% | [5]; [18] 11% | [5]; at 50.0 µM 46.6% | [6]; at 1.2 µM -3% | [6]; at 3.7 µM -7% | [6]; [17] 4% | [6]; at 11.0 µM -2% | [6]; at 33.0 µM 8% | [6]; [18] 11% | [6]; at 50.0 µM 19.9% | [7]; at 1.2 µM 3% | [7]; at 3.7 µM 0% | [7]; at 11.0 µM -8% | [7]; at 33.0 µM 9% | [8]; [17] -1% | [8]; [18] 33% | [8]; at 50.0 µM 66.6% | [9]; at 1.2 µM 4% | [9]; at 3.7 µM 14% | [9]; at 11.0 µM 3% | [9]; at 33.0 µM 5% | [10]; [17] 37% | [10]; [18] 42% | [10]; at 50.0 µM 4.55% | [11]; at 1.2 µM 1% | [11]; at 3.7 µM 28% | [11]; [17] -11% | [11]; at 11.0 µM 11% | [11]; at 33.0 µM 23% | [11]; [18] 66% | [11]; at 50.0 µM 15.2% | [12]; at 1.2 µM -24% | [12]; at 3.7 µM -36% | [12]; at 11.0 µM -31% | [12]; at 33.0 µM -29% | [13]; at 1.2 µM 6% | [13]; at 3.7 µM 3% | [13]; at 11.0 µM -8% | [13]; at 33.0 µM 25% | [14]; at 1.2 µM -15% | [14]; at 3.7 µM -23% | [14]; at 11.0 µM -24% | [14]; at 33.0 µM -17% | [15]; [17] -9% | [15]; [18] 69% | [15]; at 50.0 µM 44.6% | [16]; at 1.2 µM -3% | [16]; at 3.7 µM -5% | [16]; at 11.0 µM -12% | [16]; at 33.0 µM -6%
